Test results as given in PubChem BioAssay (Tox21).
Records with an inconclusive call do not appear. Active and inactive are the calls of the source. Unless noted, the call rests on the fitted dose curve; in most records, active means well fitted curve in the direction sought with a large enough effect in the repeat runs; inconclusive means weak or mixed curves; inactive means no such curve, though single readings can be large; an effect the other way counts as inactive or inconclusive.

Key:
[1] = qHTS assay to identify small molecule agonists or antagonists of the thyroid stimulating hormone receptor (TSHR) signaling pathway - wild type cell line counter screen (AID 1259384; calls by dose curve)
Summary of the method: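 Wild-type HEK293 cells were plated 18 h at 37 C/5% CO2, pin-dosed with compound plus Ro20-1724 medium, held 30 min at room temperature, then given cAMP-d2 and anti-cAMP-cryptate; fluorescence was read after 1 h. Fifteen concentrations, triplicate.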

[2] = biological target: Thyrotropin receptor (Homo sapiens) (UniProt P16473); assay: qHTS assay to identify small molecule antagonists of the thyroid stimulating hormone receptor (TSHR) signaling pathway (AID 1259385; calls by dose curve; further: nearly all actives have a fitted effect of over 20% in size)
Summary of the method: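 TSHR-HEK293 cells were plated and held 18 h at 37C/5% CO2, then given compound plus Ro20-1724 and stimulated with TSH at 1.5 ng/mL final. After 30 min at room temperature, cAMP was detected with cAMP-d2/anti-cAMP-cryptate (1 h) by fluorescence.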

[3] = qHTS assay to identify small molecule agonists of the estrogen receptor alpha (ER-alpha) signaling pathway in the presence of an antagonist - cell viability counter screen (AID 1259386);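 further: cells exposed to compounds for 22 h at 37 °C before the viability read; nearly all actives have a fitted effect of over 30% in size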; further: potency means the concentration at half of the fitted maximal effect
Summary of the method: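 VM7Luc4E2 cells (endogenous full-length ER-alpha, 4×ERE-luciferase) were held 5 days in phenol red-free medium with 10% charcoal-stripped FBS, plated, then given 10.0nM ICI-182,780 and compounds at 15 concentrations for 22hr at 37C; viability read by CellTiter-Fluor fluorescence.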

[4] = biological target: Progesterone receptor (Homo sapiens) (UniProt P06401); assay: qHTS assay to identify small molecule antagonists of the progesterone receptor (PR) signaling pathway (AID 1346795; active means well fitted inhibition curve with a large enough effect in the signal ratio in the repeat runs, not every such curve was filed as active; the % refers to the signal ratio)
Summary of the method: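 Fluorescence intensity measured 2 hr after adding beta-lactamase FRET substrate to PR-UAS-bla HEK293T cells that had been co-treated 16 hr with compound and 1 nM R5020 (final concentration) in 2% charcoal-stripped FBS.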

[5] = qHTS assay to identify small molecule antagonists of the TGF-beta/Smad signaling pathway - cell viability counter screen (AID 1346824); further: nearly all actives have a fitted effect of over 50% in size
Summary of the method: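 SBE-bla HEK 293T cells were plated overnight at 37 C, then given compounds in DMSO plus TGF-beta1 (added as 0.25 ng/mL solution) for 5 hr. After the bla read, CellTiter-Glo was added to the same wells and luminescence read after 30 min at room temperature.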

[6] = qHTS assay to identify small molecule agonists of the TGF-beta/Smad signaling pathway - cell viability counter screen (AID 1346829); further: top concentration of the series differs between compounds; nearly all actives have a fitted effect of over 45% in size
Summary of the method: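 Same-well cytotoxicity: CellTiter-Glo added after the 2 hr room-temperature beta-lactamase substrate step, luminescence measured 30 min later; cells had 5 hr of compound at 37 C.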

[7] = qHTS assay to identify small molecule agonists of the TGF-beta/Smad signaling pathway (AID 1346859; active means well fitted activation curve with a large enough effect in the signal ratio in the repeat runs, not every such curve was filed as active; the % refers to the signal ratio; further: series mostly up to about 77 µM)
Summary of the method: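 After overnight seeding, SBE-bla HEK 293T cells are dosed with compounds in DMSO and kept 5 hr at 37 C, 5% CO2. LiveBLAzer-type FRET substrate is then applied for 2 hr at room temperature.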

[8] = biological target: Thyrotropin-releasing hormone receptor (Homo sapiens) (UniProt P34981); assay: qHTS assay to identify small molecule antagonists of the thyrotropin-releasing hormone receptor (TRHR) signaling pathway (AID 1346877; active means well fitted inhibition curve with a large enough effect in the repeat runs, not every such curve was filed as active; further: series mostly up to about 51 µM)
Summary of the method: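 TRHR-expressing HEK293 cells were seeded, cultured 18 h at 37 °C, then loaded with calcium dye for 2 h. Compounds were pre-incubated 5 min at room temperature before 1 nM TRH (final) was added, and kinetic fluorescence was recorded for 3 min.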

[9] = biological target: Thyrotropin-releasing hormone receptor (Homo sapiens) (UniProt P34981); assay: qHTS assay to identify small molecule agonists of the thyrotropin-releasing hormone receptor (TRHR) signaling pathway (AID 1346891; calls by dose curve; further: series mostly up to about 58 µM)
Summary of the method: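 Compounds were tested as agonists at 15 concentrations, in triplicate, on TRHR-Hek293 cells; calcium-sensitive dye fluorescence was recorded for 3 min following addition.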

[10] = Human pregnane X receptor (PXR) small molecule agonists, qHTS cell viability counter screen (AID 1346977); further: nearly all actives have a fitted effect of over 50% in size
Summary of the method: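 Viability counter screen: CellTiter-Fluor signal in PXR-Luc HepG2 cells, 24hr compound exposure, 37C, 5% CO2.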

[11] = Caspase-3/7 induction in HepG2 cells by small molecules, qHTS assay (AID 1346978); further: nearly all actives have a fitted effect of over 15% in size
Summary of the method: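 Wild-type HepG2 cells (2,000/well) were settled 5 h at 37 C, 5% CO2, then exposed to compounds in DMSO for 17 h. Caspase-3/7 activity was read by luminescence 30 min after adding Caspase-Glo 3/7 reagent at room temperature.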

[12] = Caspase-3/7 induction in CHO-K1 cells by small molecules, qHTS cell viability counter screen (AID 1346979); further: nearly all actives have a fitted effect of over 35% in size; further: potency means the concentration at half of the fitted maximal effect
Summary of the method: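 Viability readout by fluorescence (CellTiter-Fluor) on wild-type CHO-K1 cells exposed for 16hr at 37C and 5% CO2 to compounds delivered in DMSO; reagent incubated 1hr before reading.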

[13] = Caspase-3/7 induction in HepG2 cells by small molecules, qHTS cell viability counter screen (AID 1346981); further: nearly all actives have a fitted effect of over 30% in size; further: potency means the concentration at half of the fitted maximal effect
Summary of the method: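 Wild-type HepG2 cells (2,000/well) were allowed to settle for 5 hr at 37 C, 5% CO2, then dosed with compounds in DMSO by pin transfer. After 16 hr at 37 C, CellTiter-Fluor was added and fluorescence read 1 hr later.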

[14] = biological target: Nuclear receptor subfamily 1 group I member 2 (Homo sapiens) (UniProt O75469); assay: Human pregnane X receptor (PXR) small molecule agonists, qHTS assay (AID 1346982); further: nearly all actives have a fitted effect of over 35% in size; further: potency means the concentration at half of the fitted maximal effect
Summary of the method: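 PXR-Luc HepG2 cells (CYP3A4 promoter-driven luciferase) were seeded in medium with 5% charcoal-stripped FBS, left 5 hr at 37 C, then exposed to compounds in DMSO for 24 hr. Luminescence was read after ONE-Glo addition.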

[15] = biological target: Progesterone receptor (Homo sapiens) (UniProt P06401); assay: qHTS assay to identify small molecule agonists of the progesterone receptor (PR) signaling pathway (AID 1346784; calls by dose curve; further: nearly all actives have a fitted effect of over 30% in size; further: potency means the concentration at half of the fitted maximal effect)
Summary of the method: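 Fluorescence from LiveBLAzer B/G FRET substrate cleavage (2 hr, RT) reported PR activation in PR-UAS-bla HEK 293T cells treated 16 hr at 37C/5% CO2 with compounds; medium contained 2% charcoal-stripped FBS.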

[16] = qHTS assay to identify small molecule antagonists of the progesterone receptor (PR) signaling pathway - cell viability counter screen (AID 1346798); further: series mostly up to about 92 µM; nearly all actives have a fitted effect of over 50% in size
Summary of the method: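 CellTiter-Glo luminescence; PR-UAS-bla HEK293T, 3,000 cells/well; compound + R5020, 16 hr, 37C/5% CO2; 30 min RT before read.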

[17] = qHTS assay to identify small molecule agonists of the progesterone receptor (PR) signaling pathway - cell viability counter screen (AID 1346799; calls by dose curve; further: nearly all actives have a fitted effect of over 45% in size)
Summary of the method: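 In parallel with the beta-lactamase readout, cytotoxicity toward PR-UAS-bla HEK293T cells was measured by CellTiter-Glo luminescence following 16 hr compound incubation in 2% charcoal-stripped FBS medium.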

[18] = Caspase-3/7 induction in CHO-K1 cells by small molecules, qHTS assay (AID 1346980); further: nearly all actives have a fitted effect of over 15% in size
Summary of the method: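 Wild-type cells were seeded at 1,500 per well and settled 5 hr at 37 C, 5% CO2, then exposed to DMSO-dissolved compounds for 17 hr. Caspase-Glo 3/7 reagent was added, and luminescence was read after 30min at room temperature.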

[19] = biological target: Nuclear receptor subfamily 1 group I member 2 (Rattus norvegicus) (UniProt Q9R1A7); assay: Rat pregnane X receptor (rPXR) activation by small molecules, qHTS assay (AID 1346983); conditions: rPXR luciferase reporter cells, One-Glo luminescence, 24 h; max activation: stronger effect = higher value; further: nearly all actives have a fitted effect of over 20% in size; further: potency means the concentration at half of the fitted maximal effect
Summary of the method: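 Cell-based rPXR luciferase reporter assay, 2,000 cells per well, rested 5hr at 37 C before compound addition in DMSO, then 24 hr at 37 C. One-Glo reagent was added and luminescence read after 30 min at room temperature.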
On the % scale 0 is the no-effect control and ±100 the full control effect.

Sequence of Thyrotropin receptor (Homo sapiens) (P16473 whole entry, looked up): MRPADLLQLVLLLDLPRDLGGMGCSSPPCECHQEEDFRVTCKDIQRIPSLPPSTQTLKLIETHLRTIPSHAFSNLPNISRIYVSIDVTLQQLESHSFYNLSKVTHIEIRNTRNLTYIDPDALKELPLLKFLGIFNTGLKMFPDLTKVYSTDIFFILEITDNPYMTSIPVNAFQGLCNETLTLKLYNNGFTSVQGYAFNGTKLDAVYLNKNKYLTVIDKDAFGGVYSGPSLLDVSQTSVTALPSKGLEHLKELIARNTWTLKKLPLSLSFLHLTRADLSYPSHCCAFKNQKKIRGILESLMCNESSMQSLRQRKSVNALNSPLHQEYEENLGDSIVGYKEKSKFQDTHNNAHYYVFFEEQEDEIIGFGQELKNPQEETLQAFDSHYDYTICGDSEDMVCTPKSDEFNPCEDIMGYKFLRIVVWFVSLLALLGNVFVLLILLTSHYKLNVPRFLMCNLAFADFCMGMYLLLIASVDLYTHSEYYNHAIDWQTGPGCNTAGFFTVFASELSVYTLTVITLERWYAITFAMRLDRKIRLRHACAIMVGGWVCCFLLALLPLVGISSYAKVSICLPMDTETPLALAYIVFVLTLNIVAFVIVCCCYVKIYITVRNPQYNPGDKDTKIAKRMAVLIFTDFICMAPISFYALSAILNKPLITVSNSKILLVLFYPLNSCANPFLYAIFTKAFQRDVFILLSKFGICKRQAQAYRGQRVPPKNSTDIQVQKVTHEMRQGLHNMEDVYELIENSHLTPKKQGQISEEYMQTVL
Sequence of Thyrotropin-releasing hormone receptor (Homo sapiens) (P34981 whole entry, looked up): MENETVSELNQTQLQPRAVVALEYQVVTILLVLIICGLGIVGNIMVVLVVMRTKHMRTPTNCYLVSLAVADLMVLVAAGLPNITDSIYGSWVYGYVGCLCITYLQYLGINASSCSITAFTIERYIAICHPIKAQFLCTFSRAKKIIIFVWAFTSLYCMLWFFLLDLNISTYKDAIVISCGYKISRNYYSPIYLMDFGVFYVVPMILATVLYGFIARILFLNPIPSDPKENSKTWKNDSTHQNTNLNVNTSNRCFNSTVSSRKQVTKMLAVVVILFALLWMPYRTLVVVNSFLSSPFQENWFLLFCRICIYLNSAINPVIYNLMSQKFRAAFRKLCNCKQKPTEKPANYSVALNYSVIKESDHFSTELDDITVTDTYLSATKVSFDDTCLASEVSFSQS
Sequence of Nuclear receptor subfamily 1 group I member 2 (Rattus norvegicus) (Q9R1A7 whole entry, looked up): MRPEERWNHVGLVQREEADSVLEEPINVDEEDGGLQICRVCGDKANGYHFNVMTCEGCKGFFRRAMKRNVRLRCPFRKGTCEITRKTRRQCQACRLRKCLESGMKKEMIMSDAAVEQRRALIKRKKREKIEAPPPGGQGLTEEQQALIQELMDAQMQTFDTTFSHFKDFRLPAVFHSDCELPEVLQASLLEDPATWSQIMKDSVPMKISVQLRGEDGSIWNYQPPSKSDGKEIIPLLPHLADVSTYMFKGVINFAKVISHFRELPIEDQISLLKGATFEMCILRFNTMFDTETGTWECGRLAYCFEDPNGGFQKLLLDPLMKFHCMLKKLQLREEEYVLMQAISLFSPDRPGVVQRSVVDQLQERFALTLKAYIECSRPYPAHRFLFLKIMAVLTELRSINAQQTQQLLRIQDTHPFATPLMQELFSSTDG
Sequence of Progesterone receptor (Homo sapiens) (P06401 whole entry, looked up): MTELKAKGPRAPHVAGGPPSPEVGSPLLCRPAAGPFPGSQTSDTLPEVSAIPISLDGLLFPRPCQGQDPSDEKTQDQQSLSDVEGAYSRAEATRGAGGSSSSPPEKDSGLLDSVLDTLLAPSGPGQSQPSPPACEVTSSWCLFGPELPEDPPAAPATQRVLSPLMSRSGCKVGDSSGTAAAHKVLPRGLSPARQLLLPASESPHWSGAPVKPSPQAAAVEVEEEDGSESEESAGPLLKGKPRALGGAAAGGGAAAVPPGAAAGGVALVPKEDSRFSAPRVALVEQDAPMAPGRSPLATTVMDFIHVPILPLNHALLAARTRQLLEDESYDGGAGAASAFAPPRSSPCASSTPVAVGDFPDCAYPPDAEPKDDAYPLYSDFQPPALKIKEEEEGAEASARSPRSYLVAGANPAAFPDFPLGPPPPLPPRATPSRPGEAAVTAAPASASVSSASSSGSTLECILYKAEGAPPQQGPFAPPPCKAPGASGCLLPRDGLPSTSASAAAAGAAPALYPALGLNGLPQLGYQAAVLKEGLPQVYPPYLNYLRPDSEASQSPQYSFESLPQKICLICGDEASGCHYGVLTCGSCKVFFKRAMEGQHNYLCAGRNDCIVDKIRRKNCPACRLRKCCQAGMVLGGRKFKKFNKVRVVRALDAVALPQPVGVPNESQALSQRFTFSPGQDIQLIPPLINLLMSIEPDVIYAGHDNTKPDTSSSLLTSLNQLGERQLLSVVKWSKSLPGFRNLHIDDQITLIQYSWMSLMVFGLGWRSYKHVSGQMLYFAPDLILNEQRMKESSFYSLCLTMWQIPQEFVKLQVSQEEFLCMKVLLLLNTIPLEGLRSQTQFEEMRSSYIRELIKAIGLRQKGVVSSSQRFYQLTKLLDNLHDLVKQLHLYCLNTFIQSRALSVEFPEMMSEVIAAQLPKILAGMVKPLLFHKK
Sequence of Nuclear receptor subfamily 1 group I member 2 (Homo sapiens) (O75469 whole entry, looked up): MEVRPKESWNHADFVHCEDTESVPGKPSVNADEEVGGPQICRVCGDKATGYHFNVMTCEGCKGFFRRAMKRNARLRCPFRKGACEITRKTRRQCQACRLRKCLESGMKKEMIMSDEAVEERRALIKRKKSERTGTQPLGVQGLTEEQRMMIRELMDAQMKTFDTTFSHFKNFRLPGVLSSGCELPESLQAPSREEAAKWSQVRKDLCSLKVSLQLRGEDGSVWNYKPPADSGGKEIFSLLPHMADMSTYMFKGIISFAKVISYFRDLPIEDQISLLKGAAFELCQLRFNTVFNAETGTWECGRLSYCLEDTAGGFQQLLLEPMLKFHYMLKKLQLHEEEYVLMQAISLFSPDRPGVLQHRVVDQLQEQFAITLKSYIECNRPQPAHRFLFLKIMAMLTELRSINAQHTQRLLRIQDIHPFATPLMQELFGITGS

CC1(N)CCC(C(C)(C)N)CC1 (configuration not stated)
inactive: outcome [1] | outcome [2] | Potency [3] | Potency [4] | outcome [5] | outcome [6] | outcome [7] | outcome [8] | outcome [9] | Potency [10] | outcome [11] | Potency [12] | Potency [13] | Potency [14]

C[C@H]1O[C@H](O[C@H]2[C@H](O)[C@@H](O)[C@@H](O[C@H]3[C@H](O)[C@@H](O)[C@H](O)O[C@@H]3CO)O[C@@H]2CO)[C@H](O)[C@@H](O)[C@@H]1N[C@H]1C=C(CO)[C@@H](O)[C@H](O)[C@H]1O
inactive: Potency [3] | Potency [15] | Potency [4] | Potency [16] | Potency [17] | outcome [5] | outcome [6] | outcome [7] | outcome [8] | outcome [9] | Potency [10] | outcome [11] | Potency [12] | outcome [18] | Potency [13] | max activation [19] -1.07%

O=c1cc(O)c(Cl)c[nH]1
inactive: outcome [1] | outcome [2] | Potency [3] | Potency [16] | Potency [17] | outcome [5] | outcome [6] | Potency [10] | outcome [11] | Potency [12] | outcome [18] | Potency [13] | Potency [14] | max activation [19] -3.03%

NS(=O)(=O)c1ccccc1OC(F)(F)F
inactive: Potency [3] | Potency [15] | Potency [4] | Potency [16] | Potency [17] | outcome [5] | outcome [6] | outcome [7] | outcome [8] | outcome [9] | Potency [10] | outcome [11] | Potency [12] | outcome [18] | Potency [13] | Potency [14]

COc1ccc(N=Nc2cc(C)c(N=Nc3ccc(S(=O)(=O)O)cc3)cc2OC)cc1
active: Potency [3] 27.3 µM | Potency [12] 54.5 µM | Potency [13] 30.6 µM
inactive: outcome [1] | Potency [15] | Potency [16] | Potency [17] | outcome [5] | outcome [6] | outcome [7] | outcome [8] | outcome [9] | outcome [11] | outcome [18] | Potency [14]

CC(C)COC(=O)COc1ccc(Cl)cc1Cl
inactive: outcome [1] | outcome [2] | Potency [3] | Potency [15] | Potency [4] | Potency [17] | outcome [5] | outcome [6] | outcome [7] | outcome [8] | outcome [9] | Potency [10] | outcome [11] | Potency [12] | outcome [18] | Potency [13] | Potency [14]

CCC1Nc2cc(Cl)c(S(N)(=O)=O)cc2S(=O)(=O)N1 (configuration not stated)
inactive: outcome [1] | outcome [2] | Potency [3] | Potency [15] | Potency [16] | Potency [17] | outcome [5] | outcome [6] | outcome [7] | Potency [10] | outcome [11] | Potency [12] | outcome [18] | Potency [14] | max activation [19] -2.65%

NS(=O)(=O)c1cc2c(cc1Cl)NC(C(Cl)Cl)NS2(=O)=O (configuration not stated)
inactive: outcome [1] | outcome [2] | Potency [3] | Potency [15] | Potency [4] | Potency [17] | outcome [5] | outcome [6] | outcome [7] | outcome [8] | outcome [9] | Potency [10] | outcome [11] | outcome [18] | Potency [13] | Potency [14] | max activation [19] 3.75%

C[C@@H]1C[C@H]2[C@@H]3C[C@H](F)C4=CC(=O)C=C[C@]4(C)[C@@]3(F)[C@@H](O)C[C@]2(C)[C@@]1(O)C(=O)CO
inactive: outcome [1] | outcome [2] | Potency [3] | Potency [17] | outcome [5] | outcome [6] | outcome [7] | outcome [8] | outcome [9] | Potency [10] | outcome [11] | Potency [12] | outcome [18] | Potency [13]
active: Potency [15] 5.96 µM | Potency [19] 1.41 µM

CCOc1ccc(NC(=O)OC(C)C)cc1OCC
inactive: Potency [3] | Potency [15] | Potency [4] | outcome [5] | outcome [6] | outcome [7] | outcome [8] | outcome [9] | Potency [10] | outcome [11] | Potency [12] | Potency [13]
active: Potency [14] 48.6 µM

CCCCC[Si](OCC)(OCC)OCC
inactive: outcome [1] | outcome [2] | Potency [3] | Potency [15] | Potency [4] | outcome [5] | outcome [6] | outcome [7] | Potency [10] | outcome [11] | Potency [12] | outcome [18] | Potency [13] | Potency [14]
